The list is not random: actives were taken first. Their share in the collection is about 9.9%.
SW480 rerep = inducers of DNA re-replication in SW480 colon cancer cells; 340,000 tested, 1.8% active; Potency, µM (titrated, usually from 46.1 µM), for the others: top-dose re-replication activation, actives largely listed as activators; AID 624297; SW480 DNA re-replication, Hoechst DNA content imaging, 48 h; further: potency means the concentration at half of the fitted maximal effect; % of control where 0% means no effect; nearly all actives have a fitted effect of over 55% in size
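Image-based DNA-content assay: after two days of treatment, nuclei were labelled with the DNA dye Hoechst and imaged, and hits were compounds raising the count of nuclei showing high fluorescence intensity.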
KB-3-1 tox = KB-3-1 parental cell cytotoxicity; KB-3-1 viability, CellTiter-Glo ATP luminescence, 72 h; Potency, µM (doses to about 46.1 µM), actives largely listed as cytotoxic; 400,000 tested, 1.4% active; further: potency means the concentration at half of the fitted maximal effect; on the % scale 0 is the no-effect control and ±100 the full control effect; nearly all actives have a fitted effect of over 60% in size
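Cells are dispensed, compounds pinned in, plates held at 37 °C for 72 h, then CellTiter-Glo is added and luminescence read after 10 minutes. Cell line: parental KB-3-1 in phenol-red-free DMEM, 10% FBS.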
MCF10A rerep = induces DNA re-replication in MCF 10a normal breast cells; MCF 10A DNA re-replication, Hoechst nuclear intensity, 48 h; Potency, µM (highest dose often 46.1 µM), for the others: at the highest dose activity, positive = re-replication, usual class: activators; 350,000 tested, 2.9% active; AID 624296; further: potency means the concentration at half of the fitted maximal effect; % of control where 0% means no effect; nearly all actives have a fitted effect of over 50% in size
IL1B secr inh = inflammasome signaling inhibition, IL-1 beta readout; activity change, % at 57.5 µM; 360,000 tested, 4.7% active; THP-1 LPS/ATP IL-1B secretion, AlphaLISA, 16 h; stronger effect = lower value; in the data active means activity change below about -50%; inconclusive means mostly about -30% to -49%; further: on the % scale 0 is the no-effect control and ±100 the full control effect
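Secreted IL-1B measured by AlphaLISA bead assay after 16 h compound exposure of THP-1 cells; compounds (final up to 57.5 uM) added 1 h before LPS (250 ng/mL) and ATP (1.25 mM) stimulation; lower signal means less secretion.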
KB-V1 MDR tox = KB-V1 MDR subline cytotoxicity | Potency, µM (doses to about 46.1 µM), usual class: cytotoxic | 400,000 tested, 3.4% active | KB-V1 MDR cells viability, CellTiter-Glo, 72 h; further: potency means the concentration at half of the fitted maximal effect; on the % scale 0 is the no-effect control and ±100 the full control effect; nearly all actives have a fitted effect of over 60% in size
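Readout: CellTiter-Glo luminescence, 10 min after addition. Cells: KB-V1 MDR subline, 72 h at 37 degrees C with compound. Analysis: corrected, normalized data fitted to concentration-effect curves.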
* hit, by the source's call; i = inactive; ? = inconclusive; . = no result given. Unless noted, the call rests on the fitted dose curve; in most records, active means well fitted curve in the direction sought with a large enough effect; inconclusive means small, poorly fitted or top-dose-only effect, or another doubt; inactive means no such curve, though single readings can be large; an effect the other way counts as inactive or inconclusive.

SMILES	SW480 rerep	KB-3-1 tox	MCF10A rerep	IL1B secr inh	KB-V1 MDR tox
Cn1c(/C=C/c2ccc(Br)cc2)c([N+](=O)[O-])c(=O)n(C)c1=O	?	21µM*	21µM*	-103*	?
Cc1ccc(/C=C/C(O)=C2/C(=O)N(C)C3(C)CC2c2ccccc2O3)cc1 (centres undefined)	?	15µM*	?	-87*	i
Cn1c(=S)c2[nH]c(SCC3CCCO3)nc2n(C)c1=O (centres undefined)	?	?	3%	-88*	i
CC1CCN(C(=O)CSc2nnc(-c3cc4ccccc4cc3O)n2Cc2ccco2)CC1	15%	?	7%	-11	3.7µM*
Cc1cccc(N2CCN(C(=O)C3CCN(c4ncnc5c4nc4n5CCCCC4)CC3)CC2C)c1 (centres undefined)	?	?	15µM*	?	?
CCOC(=O)c1ccc(NC(=O)N2CCN(c3ccccn3)CC2)cc1	2%	i	0%	3	16µM*
COc1ccc(S(=O)(=O)N(CC(=O)Nc2ccc(Br)cc2)Cc2ccccc2)cc1	.	i	.	.	?
CN(C)CCNc1nc2sc3c(c2c(=O)n1Cc1ccccc1)CCCCC3	16%	i	18µM*	-96*	i
COCCCNC(=O)c1sc2ncnc(N3CCc4ccccc4C3)c2c1C	21µM*	?	15µM*	-19	i
O=C1CCCC2=C1C(c1cccc(Br)c1)n1nc(-c3ccco3)nc1N2 (centres undefined)	3%	i	1%	-94*	i
COc1cc(/C=C/c2cc(C(F)(F)F)[nH]c(=O)n2)cc(OC)c1OC	21µM*	?	?	-101*	i
O=C(NCc1cccnc1)c1cccn1-c1ncc(C(F)(F)F)cc1Cl	3%	i	2%	18	?
CN(Cc1cccs1)C(=O)c1ccc(S(=O)(=O)N2CCCCC2)cc1	-1%	i	5%	0	?
O=C(NCc1ccccc1)Nc1cccn(Cc2ccc(F)cc2)c1=O	1%	i	-1%	-6	12µM*
Cc1ccc(Oc2nc3ccccn3c(=O)c2/C=C(\C#N)C(=O)Nc2c(C)n(C)n(-c3ccccc3)c2=O)cc1	-1%	i	6%	-61*	i
O=C(Nc1ncccc1O)c1ccc(NS(=O)(=O)c2ccc3[nH]c(=O)[nH]c3c2)cc1	16µM*	?	4%	-2	i
Cc1cccc(N2CCN(C(=O)CN3C(=O)COc4ccc(S(=O)(=O)N5CCC(C)CC5)cc43)CC2C)c1 (centres undefined)	.	i	.	.	i
C[C@@H]1CC=C[C@H]2[C@H]1C(=O)N(Cc1ccccc1)[C@H]2c1ccc2ccccc2c1Br	13%	?	?	-75*	?
CCCOc1ccc(/C=C/C(=O)Nc2ccc([N+](=O)[O-])cc2C)cc1	-1%	i	-21%	-10	i
Cc1ccc(N2CC(NC(=O)C3CC3)CC2=O)cc1 (centres undefined)	?	i	?	6	i
O=C(O)c1ccccc1SCC(=O)N1CCc2ccccc21	27%	i	16µM*	-3	i
Cc1cc(N)ccc1NC(=O)CN1CCCC1	-12%	i	-6%	16	i
CCCCn1c(N)c(N(CCC(C)C)C(=O)COC(=O)c2sccc2C)c(=O)[nH]c1=O	10%	i	5%	-22	i
Cc1cc(C)n(CC(O)Cn2c3ccc(Br)cc3c3cc(Br)ccc32)c(=O)n1 (centres undefined)	?	i	17%	-68*	i
Clc1ccc(/C=C/c2ccncc2)cc1Cl	.	?	.	.	i
SMILES	SW480 rerep	KB-3-1 tox	MCF10A rerep	IL1B secr inh	KB-V1 MDR tox
CCOC(=O)Nc1ccc(S(=O)(=O)N2CCOCC2)cc1	-7%	i	5%	-5	i
CCOC(=O)c1sc2ncn(CC(=O)Nc3ccc(OCC)cc3)c(=O)c2c1C	.	i	.	.	i
Cc1cccc(Nc2nc(N3CCOCC3)nc(N3CCOCC3)n2)c1	28%	i	5%	-76*	i
Cc1occc1-c1nnc(SCC(=O)NC2CCC(C)CC2)o1 (centres undefined)	-8%	i	16%	-11	i
COc1ccc(CN2CCN(Cc3ccc(C)cc3)CC2)c(OC)c1	0%	i	?	4	i
CC(=O)Nc1cnc(-c2ccc3c(c2)OCO3)cn1	.	i	.	-4	i
CCOc1cc(N2CCOCC2)c(OCC)cc1NC(=O)CN1C(=O)NC(C)(c2ccc(OC)cc2)C1=O (centres undefined)	-22%	?	-5%	0	?
CC(C)=CCC1C(=O)N(c2ccccc2)N(c2ccccc2)C1=O	?	.	30µM*	.	.
CCc1c(C#N)c(SCc2c(C)noc2C)nc2c1C(=O)CC(C)(C)C2	-5%	i	9.2µM*	9	?
CCN(CC)CCN(Cc1cc2cc(C)ccc2[nH]c1=O)C(=O)Nc1ccccc1OC	-1%	i	-8%	-22	i
Cc1cccc(COCC(Cc2ccccc2)N2CCN(C(=O)c3ccc(Cl)c(Cl)c3)CCC2=O)c1 (centres undefined)	?	?	?	-74*	?
Cc1cc(-c2ccccc2)nc(N/N=C/c2cccnc2)n1	-7%	i	-5%	-4	?
CCCOc1cccc(C(=O)N(Cc2ccc(OC)c(OC)c2)C2CCS(=O)(=O)C2)c1 (centres undefined)	-1%	i	-2%	-10	16µM*
O=C(O)c1cccc(Nc2ncnc3scc(-c4ccccc4)c23)c1	.	i	.	.	i
CC(=O)Nc1ccc(NC(=O)CCC(=O)OCC(=O)c2cccc([N+](=O)[O-])c2)cc1	-14%	i	-7%	13	i
COc1ccc(S(N)(=O)=O)cc1C(=O)N(C)CC(=O)Nc1ccc(N2CCOCC2)cc1	-3%	.	1%	-1	.
c1ccc(Cc2nnc(Sc3ccccc3)c3ccccc23)cc1	15µM*	i	?	-68*	i
Cn1c(=O)[nH]c(=O)c2c1nc(N1CCCCC1)n2CCCSc1nnnn1-c1ccccc1	-4%	i	3%	3	9.2µM*
Cc1ccc(NNC(=O)C(=O)N2CCCCC2)cc1	20%	i	6.5µM*	2	i
c1ccc2c(c1)[nH]c1c(N3CCC4(CC3)OCCO4)ncnc12	17%	i	?	-12	?
CCCCc1nn2c(=O)cc(COC(=O)c3cccs3)nc2s1	.	i	.	.	i

Bioassay records as filed in PubChem.
